Rows were chosen to be rich in hits. Some 2.9% of all compounds tested hit in one or more screens of this group.
PLC-gamma1 inh: PLC-gamma1 enzyme inhibitors, primary screen, biochemical, fluorescence, purified enzyme. AID 720700, 2013. fluorogenic substrate. inhibition, % at 12.2 µM. hit rate 0.84% among 370,000; in the data active = inhibition above about 9.5%
Target sequence (P19174 whole entry, looked up): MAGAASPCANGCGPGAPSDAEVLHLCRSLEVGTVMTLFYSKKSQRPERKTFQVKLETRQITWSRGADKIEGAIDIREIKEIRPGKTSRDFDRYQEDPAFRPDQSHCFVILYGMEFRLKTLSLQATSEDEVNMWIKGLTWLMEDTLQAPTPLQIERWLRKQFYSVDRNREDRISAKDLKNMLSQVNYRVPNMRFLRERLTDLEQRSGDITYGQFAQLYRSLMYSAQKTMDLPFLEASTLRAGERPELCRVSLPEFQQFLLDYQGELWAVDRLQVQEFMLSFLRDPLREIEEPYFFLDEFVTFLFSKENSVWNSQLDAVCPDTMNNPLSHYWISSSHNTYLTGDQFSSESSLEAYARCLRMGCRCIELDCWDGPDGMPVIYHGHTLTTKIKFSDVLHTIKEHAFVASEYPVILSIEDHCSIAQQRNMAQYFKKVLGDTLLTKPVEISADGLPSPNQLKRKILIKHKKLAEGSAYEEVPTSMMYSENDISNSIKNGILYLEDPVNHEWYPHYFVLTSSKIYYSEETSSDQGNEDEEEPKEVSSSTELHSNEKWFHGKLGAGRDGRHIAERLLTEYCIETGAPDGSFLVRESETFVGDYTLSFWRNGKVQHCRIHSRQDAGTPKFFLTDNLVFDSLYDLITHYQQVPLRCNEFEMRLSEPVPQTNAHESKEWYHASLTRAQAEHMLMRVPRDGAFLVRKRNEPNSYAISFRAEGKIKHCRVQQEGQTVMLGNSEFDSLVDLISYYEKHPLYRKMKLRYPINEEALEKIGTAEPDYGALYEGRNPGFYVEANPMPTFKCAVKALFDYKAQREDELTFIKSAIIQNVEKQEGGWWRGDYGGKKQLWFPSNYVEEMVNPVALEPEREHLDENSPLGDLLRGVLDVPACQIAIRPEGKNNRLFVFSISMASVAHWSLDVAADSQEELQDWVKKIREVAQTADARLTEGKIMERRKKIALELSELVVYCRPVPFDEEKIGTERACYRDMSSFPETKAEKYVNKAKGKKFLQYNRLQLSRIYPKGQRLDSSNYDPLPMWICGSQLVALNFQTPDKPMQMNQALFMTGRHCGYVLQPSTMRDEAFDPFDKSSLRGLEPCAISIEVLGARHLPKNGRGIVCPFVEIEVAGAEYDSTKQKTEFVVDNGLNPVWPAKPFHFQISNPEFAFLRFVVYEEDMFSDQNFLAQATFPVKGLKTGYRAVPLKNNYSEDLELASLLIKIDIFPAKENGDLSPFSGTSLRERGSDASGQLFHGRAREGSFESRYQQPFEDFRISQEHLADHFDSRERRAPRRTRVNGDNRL
KLK7 zymogen act: proKLK7 zymogen activators, primary screen, biochemical, fluorescence intensity. Kallikrein-7 (Homo sapiens), P49862. hit rate 0.9% among 370,000. activation, % at 7 µM. AID 652039, 2013. purified proKLK7, EDANS-DABCYL substrate fluorescence; 100% is mature enzyme control, 0% vehicle;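 active = activation above the mean of all tested compounds plus 3 SD, computed per campaign excluding outliers beyond control limits, cut at about 13% in these data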
PLCb3 inh: human PLC-beta3 inhibitors, primary screen, biochemical, fluorescence; AID 720704, 2013; Purified PLC-beta3, fluorogenic substrate; 1-phosphatidylinositol 4,5-bisphosphate phosphodiesterase beta-3 (Homo sapiens), Q01970; hit rate 0.18% among 370,000; inhibition, % at 12.2 µM; in the data active = inhibition above about 11%
ADAM17 inh: ADAM17 inhibitors, primary screen, biochemical, QFRET. inhibition, % at 6.95 µM. Disintegrin and metalloproteinase domain-containing protein 17 (Homo sapiens), P78536. hit rate 0.83% among 370,000. AID 720648, 2013. recombinant ADAM17, EDANS/DABCYL FRET peptide cleavage;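 active = inhibition above the mean of compounds lying between control limits plus 3 SD, set per campaign, cut at about 8.5% in these data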
ADAM10 inh: human ADAM10 inhibitors, primary screen, biochemical, QFRET, HTS | AID 720582, 2013 | inhibition, % at 7 µM | Disintegrin and metalloproteinase domain-containing protein 10 (Homo sapiens), O14672 | hit rate 0.62% among 370,000 | recombinant ADAM10, EDANS/DABCYL FRET peptide cleavage, 3 h;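 active = inhibition above a per-campaign cutoff equal to the mean of compounds falling between control-based bounds plus 3 SD, cut at about 20% in these data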
ADAM10 counter: ADAM10 inhibitors, counter-screen for ADAM17 exosite inhibitor project, biochemical, FRET, human ADAM10. shares compounds with ADAM17 inh. hit rate 47% among 2,900. recombinant ADAM10, EDANS/DABCYL FRET peptide cleavage, 3 h. inhibition, % at 6.95 µM;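 active = mean inhibition over the triplicate runs exceeds the activity threshold set in the earlier primary screen, cut at about 20% in these data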
ADAM17 confirm: ADAM17 inhibitors, hit retest, confirmation, biochemical, QFRET peptide cleavage; shares compounds with ADAM17 inh; recombinant ADAM17, EDANS/DABCYL QFRET peptide cleavage; inhibition, % at 6.95 µM; hit rate 65% among 2,900; AID 743257, 2014;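 active = mean inhibition across replicates above the hit cutoff set in the primary screen, cut at about 8.5% in these data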
Each line names hits and unclear results; the compound was inactive in the other large screens (follow-up assays come after a bar, where shown).

CSc1nc2ccc(NS(=O)(=O)c3cccc(Cl)c3Cl)cc2s1	ADAM17 inh 9.7 | ADAM10 counter inactive | ADAM17 confirm 10.1
CN(Cc1cccs1)C(=O)CCc1ccc(S(=O)(=O)N2CCOCC2)cc1	ADAM17 inh 11 | ADAM10 counter inactive | ADAM17 confirm inactive
COCCCn1cc(CN2CC=CS2(=O)=O)nn1	none
C[C@@H]1OC(C2CCCCC2)N(C)[C@H]2C[C@H]3c4[nH]c5c(-c6ccc7c(c6)OCO7)cccc5c4CCN3C[C@@H]12 (stereo partly drawn)	none
Cc1cnc(NC(=O)CSc2ccc(Cl)cc2)s1	ADAM17 inh 9.0 | ADAM10 counter inactive | ADAM17 confirm inactive
COc1ccc(C(=O)NCC2CCN(C(=O)C(=O)c3cccs3)CC2)c(OC)c1	none
CCOC(=O)c1ccc(S(=O)(=O)Nc2cc(C(C)(C)C)no2)cc1	none
CC(C)(C)NS(=O)(=O)c1ccc(CCC(=O)Nc2cc(Cl)ccc2Oc2ccccc2)cc1	ADAM17 inh 9.7 | ADAM10 counter 33 | ADAM17 confirm 19
CS(=O)(=O)c1ccc(C(=O)Nc2cccc(-c3nc4ccccc4[nH]3)c2)cc1	ADAM17 inh 9.2 | ADAM10 counter inactive | ADAM17 confirm inactive
COc1ccc(C(=O)C2(C(=O)Nc3cc(C)cc(C)c3)CC(c3ccccn3)=NO2)cc1 (stereo not drawn)	none
O=C(/C=C/c1ccc(N2CCCCC2)c([N+](=O)[O-])c1)c1ccc(O)cc1	ADAM17 inh 9.4 | ADAM10 counter 26 | ADAM17 confirm 14
CCc1cc(-c2nnn(CCC3COCCO3)c2CC)ccc1-c1cn(CCc2c[nH]c3ccccc23)nn1 (stereo not drawn)	ADAM17 inh 8.6 | ADAM10 counter inactive | ADAM17 confirm 9.4
COc1ccc(C2=NS(=O)(=O)N(C)C(C(=O)Nc3ccc(C)cc3)=C2)cc1	ADAM17 inh 8.9 | ADAM10 counter inactive | ADAM17 confirm 14
COc1ccc([C@H]2C[C@H](n3cc(COC(=O)c4ccccc4)nn3)[C@@H](O)CN2Cc2cccs2)cc1	ADAM17 inh 12 | ADAM10 counter 32 | ADAM17 confirm 14
CC1(C(=O)NS(=O)(=O)Cc2ccccc2)CCN1C(=O)C1(c2ccc(Cl)cc2)CC1 (stereo not drawn)	ADAM17 inh 9.6 | ADAM10 counter inactive | ADAM17 confirm inactive
COc1ccc(OC)c(NC(=O)c2cc3n(n2)C(C(F)(F)F)CC(c2ccc4c(c2)OCO4)N3)c1 (stereo not drawn)	none
Cc1ccc(S(=O)(=O)Nc2cc(=O)[nH]c(SCc3ccc(Cl)cc3)n2)cc1	ADAM17 inh 12 | ADAM10 counter 20 | ADAM17 confirm 17
CN1CCN(CCn2c(=S)[nH]c3ccccc3c2=O)CC1	none
O=C(O)c1ccc2c(c1)N(Cc1cccc(F)c1)C(=O)CS2	ADAM17 inh 8.9 | ADAM10 counter inactive | ADAM17 confirm inactive
CCCNc1nc2c(c(=O)[nH]c(=O)n2C)n1CCC(C)C	ADAM17 inh 8.8 | ADAM10 counter 25 | ADAM17 confirm 13
CN(C)CCNC(=O)c1ccc2c(=O)n(Cc3ccc(Cl)cc3)c(=S)[nH]c2c1	ADAM17 inh 9.1 | ADAM10 counter inactive | ADAM17 confirm inactive
CC(C)C[C@H]1COc2cc(Br)ccc2S(=O)(=O)N1Cc1cn(Cc2ccc(Br)cc2)nn1	none
COc1cccc(C(NC(C)=O)c2nc(-c3ccc4ccccc4c3)cs2)c1 (stereo not drawn)	ADAM17 inh 11.6 | ADAM10 counter inactive | ADAM17 confirm 11.3
O=C(COc1ccc2c(c1)C(=O)CC1(CCCCC1)O2)NCc1ccccc1	none
Cc1cc(OCCCn2ccnc2)ccc1[N+](=O)[O-]	none
Cc1ccc(N2CCN(C(=O)C3CCC(=O)N(Cc4ccc(Cl)cc4)C3)CC2)c(C)c1 (stereo not drawn)	ADAM17 inh 8.8 | ADAM10 counter inactive | ADAM17 confirm inactive
O=C(SCC(O)C(O)CS)c1cccs1 (stereo not drawn)	ADAM17 inh 43 | ADAM10 counter 31 | ADAM17 confirm 64
CCN(CC)c1ccc(NC(=O)CSc2nc3ccccc3c(=O)n2-c2cc(S(=O)(=O)N(C)C)ccc2C)cc1	ADAM17 inh 10 | ADAM10 counter 21 | ADAM17 confirm 15
COc1ccc(-n2c(C)cc(=O)[nH]c2=O)cc1	none
Cn1c(=O)oc2ccc(S(=O)(=O)Nc3ccc(Cl)cc3[N+](=O)[O-])cc21	none
Cc1c(C(=O)N(Cc2ccc(N(C)C)cc2)CC2CCCO2)oc2ccccc12 (stereo not drawn)	ADAM17 inh 10.0 | ADAM10 counter inactive | ADAM17 confirm inactive
COc1ccc(CN2C3=N[C@H](c4ccccc4)CC(=O)N3/C(=C\c3ccccc3)C2c2ccco2)c(OC)c1 (stereo partly drawn)	none
COc1cccc(CC(=O)N(Cc2ccccc2)c2ccccc2C(=O)Nc2cc(OC)ccc2OC)c1	ADAM17 inh 12 | ADAM10 counter inactive | ADAM17 confirm 13
CCc1nc2ccccc2c(C(=O)OCC(=O)N2CC(C)OC(C)C2)c1C (stereo not drawn)	none
CC(C)=CCc1c(O)ccc(C(=O)Cc2ccccc2)c1O	ADAM17 inh 10.5 | ADAM10 counter 23.7 | ADAM17 confirm 12.6
CCOC(=O)C1CCN(C(=O)Nc2ccc3snnc3c2)CC1	none
N#C/C(=C\c1ccco1)C(=O)Nc1ccc(S(N)(=O)=O)cc1	none
CCOC(=O)[C@H]1[C@H]2COc3ccc(C)cc3[C@@H]2N2C(=O)c3cc(Br)ccc3NC(=O)[C@@]12C	ADAM17 inh 9.5 | ADAM10 counter 49 | ADAM17 confirm 17
COc1cc(C=C(c2nc3ccccc3s2)c2nc3ccccc3s2)ccc1O	ADAM17 inh 9.6 | ADAM10 counter 20 | ADAM17 confirm 14
COc1ccc2nc(Nc3ccc4c(c3)OCO4)sc2c1	ADAM17 inh 9.8 | ADAM10 counter inactive | ADAM17 confirm inactive
N#CCN(C(=O)CSc1nnc(C2CC2)n1C1CC1)c1ccccc1	none
CC(=O)N1CCN(c2ccc(N3CCN(Cc4ccccc4)[C@@H](C)C3)c(C)c2)[C@@H](C)C1	none

Screening data (PubChem BioAssay)
